Records with an inconclusive call do not appear. Calls of active or inactive are those of the source. Calls come from the whole dose curve; as a rule, active = well fitted curve in the direction sought with a large enough effect; inconclusive = small, poorly fitted or top-dose-only effect, or another doubt; inactive = no such curve, though single readings can be large; an effect the other way counts as inactive or inconclusive.
Columns and labels:
[1] = OV-KATE Cancer Cell Toxicity qHTS against the NCATS CANVASS Library (AID 1347345); note: potency is the fitted concentration of half-maximal effect
Summary of the method: (§1)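 Step one: seed 1000 cells per well. Step two: incubate 4 h. Step three: add test compounds in 11 concentrations. Step four: culture 72 h, then add CellTiter-Glo and record luminescence after 15min.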

[2] = HPAF-II Cancer Cell Toxicity qHTS against the NCATS CANVASS Library (AID 1347346); note: nearly all actives have a fitted effect of over 55% in size; note: potency is the fitted concentration of half-maximal effect
Summary of the method: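 Using 1000 HPAF-II cells per well, we titrated compounds over 11 concentrations for 72 h at 37 degrees C/5% CO2, with bortezomib as control. Cell survival was quantified by CellTiter-Glo luminescence.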

[3] = U-118MG Cancer Cell Toxicity qHTS against the NCATS CANVASS Library (AID 1347351); note: potency is the fitted concentration of half-maximal effect
Summary of the method: as §1

[4] = HEK293 18hr Apoptosis Induction qHTS against the NCATS CANVASS Library (AID 1347357)
Summary of the method: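 Cells seeded at 500/well in DMEM + 10% FBS. Compounds pinned, 11 concentrations. 18 h, 37 degrees C/5% CO2. Caspase-Glo 3/7 added, 15 min RT dark, luminescence read.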

[5] = HPAF-II 12hr Apoptosis Induction qHTS against the NCATS CANVASS Library (AID 1347358)
Summary of the method: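 Twelve-hour compound exposure of HPAF-II cells in DMEM with 10% FBS, then luminescent Caspase-Glo 3/7 detection after 15 min at room temperature; doxorubicin control.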

[6] = HEK293 24hr Apoptosis Induction qHTS against the NCATS CANVASS Library (AID 1347359)
Summary of the method: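 Caspase-3/7 activation measured as luminescence from the DEVD-based Caspase-Glo reagent, 15 min at room temperature, following 24-hour compound treatment of HEK293 cells.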

[7] = HEK293 12hr Apoptosis Induction qHTS against the NCATS CANVASS Library (AID 1347361); note: potency is the fitted concentration of half-maximal effect
Summary of the method: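 Cells are seeded, dosed with an 11-point compound series and incubated 12 hours. Caspase-3/7 activity is detected by luminescent DEVD-substrate reagent after 15 minutes at room temperature.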

[8] = molecular target: Luciferin 4-monooxygenase (Photinus pyralis) (UniProt P08659); assay: Firefly luciferase counterscreen qHTS: Assay Interference Panel against the NCATS CANVASS Library (AID 1347363); note: series mostly up to about 57 µM
Chain of Luciferin 4-monooxygenase (Photinus pyralis) (P08659 whole entry, looked up): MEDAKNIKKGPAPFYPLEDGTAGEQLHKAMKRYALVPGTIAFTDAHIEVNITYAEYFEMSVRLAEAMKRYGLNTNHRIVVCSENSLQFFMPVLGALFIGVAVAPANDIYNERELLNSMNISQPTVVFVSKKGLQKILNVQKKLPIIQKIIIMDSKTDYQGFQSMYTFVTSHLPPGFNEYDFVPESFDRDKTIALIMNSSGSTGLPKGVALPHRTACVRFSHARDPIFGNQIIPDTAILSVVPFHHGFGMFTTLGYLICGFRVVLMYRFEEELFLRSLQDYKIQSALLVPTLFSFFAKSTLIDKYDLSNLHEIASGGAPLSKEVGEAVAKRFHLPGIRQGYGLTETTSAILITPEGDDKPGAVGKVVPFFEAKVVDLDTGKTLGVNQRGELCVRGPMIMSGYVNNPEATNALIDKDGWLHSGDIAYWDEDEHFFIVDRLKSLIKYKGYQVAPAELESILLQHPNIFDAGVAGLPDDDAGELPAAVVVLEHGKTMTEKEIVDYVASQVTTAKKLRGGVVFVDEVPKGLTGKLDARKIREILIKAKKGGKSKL
Summary of the method: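 Luminescence inhibition readout: compounds (11-point qHTS) sat 15 min at room temperature with substrate mix (0.013 mM luciferin and ATP), then firefly luciferase was added and signal read 5 min later.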

[9] = KB-3-1 Cancer Cell Toxicity qHTS against the NCATS CANVASS Library (AID 1347366); note: nearly all actives have a fitted effect of over 75% in size; note: potency is the fitted concentration of half-maximal effect
Summary of the method: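 Luminescence from CellTiter-Glo (10 min, room temperature) measured KB-3-1 viability after 72 hr compound exposure at 37C. Cells were seeded at 500/well and tested in an 11-point series.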

[10] = MCF7 Cancer Cell Toxicity qHTS against the NCATS CANVASS Library (AID 1347369)
Summary of the method: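 Cells seeded at 500/well, then compound pinned. Plates incubated 72 hr at 37C, 5% CO2. CellTiterGlo added; luminescence read.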

[11] = J3T Cancer Cell Toxicity qHTS against the NCATS CANVASS Library (AID 1347371); note: potency is the fitted concentration of half-maximal effect
Summary of the method: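 ATP-based cytotoxicity in canine J3T cells: 72 hr exposure at 37C, 11-point titration, CellTiterGlo luminescent detection.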

[12] = molecular target: Nuclear receptor subfamily 1 group I member 3 (Homo sapiens) (UniProt Q14994); assay: qHTS for Constitutive Androstane Receptor (CAR) Antagonist screened against the NCATS CANVASS Library (AID 1347372); note: potency is the fitted concentration of half-maximal effect
Chain of Nuclear receptor subfamily 1 group I member 3 (Homo sapiens) (Q14994 whole entry, looked up): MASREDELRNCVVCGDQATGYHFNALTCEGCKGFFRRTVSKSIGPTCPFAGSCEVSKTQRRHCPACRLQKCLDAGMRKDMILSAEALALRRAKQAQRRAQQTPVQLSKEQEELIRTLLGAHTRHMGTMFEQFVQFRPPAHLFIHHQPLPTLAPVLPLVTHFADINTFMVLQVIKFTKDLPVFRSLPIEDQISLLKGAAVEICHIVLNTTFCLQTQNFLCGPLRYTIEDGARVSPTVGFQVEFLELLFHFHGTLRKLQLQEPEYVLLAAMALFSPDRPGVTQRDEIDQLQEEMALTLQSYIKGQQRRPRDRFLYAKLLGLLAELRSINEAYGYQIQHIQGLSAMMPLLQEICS
Summary of the method: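 Antagonist mode: compound added alongside 50 nM CITCO to HepG2-hCAR-CYP2B6 reporter cells, 24hr at 37C. Viability by CellTiter-Fluor fluorescence, then CAR-driven luciferase by ONE-Glo luminescence.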

[13] = molecular target: Nuclear receptor subfamily 1 group I member 3 (Homo sapiens) (UniProt Q14994); assay: qHTS for Constitutive Androstane Receptor (CAR) Agonist screened against the NCATS CANVASS Library (AID 1347373);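 note: every well also contained 1.5 µM PK11195 alongside the test compound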
Summary of the method: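 In an 11-point concentration series, compounds were incubated 24hr with HepG2 cells carrying hCAR and a CYP2B6-2.2kb reporter, with PK11195 at 1.5uM final. A CellTiter-Fluor viability read preceded the ONE-Glo luminescence read.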

[14] = qHTS for Hypoxia signaling pathway (HIF-1) agonists against the NCATS CANVASS Library (AID 1347375); note: potency is the fitted concentration of half-maximal effect
Summary of the method: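 An HRE-beta-lactamase ME-180 line is exposed for 17 h to an 11-point compound series, then read by CCF4-AM FRET. Cytotoxicity is measured in parallel in the same wells with CellTiter-Glo, and autofluorescence is checked separately.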

[15] = 10-beta competent E. coli microbial cell viability qHTS against the NCATS CANVASS Library (AID 1347376); note: series mostly up to about 46 µM
Summary of the method: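 Overnight 37C exposure of 10-beta E. coli (0.2 OD) to an 11-point concentration series; ATP-based luminescence after 20 min room-temperature reagent incubation; daunomycin as control.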

[16] = qHTS for H2AX Agonists against the NCATS CANVASS Library (AID 1347378);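 note: phospho-H2AX S139 level in CHO-K1 lysates by TR-FRET emission ratio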; note: potency is the fitted concentration of half-maximal effect
Summary of the method: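 CHO-K1, 1000 cells/well, o/n 37C; cpd several conc, 3 hr 37C, 0.76% DMSO; lyse 30 min RT; cryptate anti-pH2AX(S139) + d2 anti-H2AX, 24 hr RT; HTRF 665/620.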

[17] = Inflammasome Signaling qHTS Counterscreen: IL-1-beta AlphaLISA counterscreen against the NCATS CANVASS Library (AID 1347381);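 note: cell-free check with purified IL-1β in medium and no THP-1 cells; series mostly up to about 57 µM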
Summary of the method: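 Here, no cellular stimulation occurs; compounds in an 11-point series meet 4 pg purified IL-1-beta directly. Bead-based AlphaLISA detection follows (1 h acceptor/antibody, then 30 min donor, dark, room temperature), with excitation at 680 nm.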

[18] = Cytotoxicity qHTS for assessment of Hepg2 cells membrane integrity screened against the NCATS CANVASS Library (AID 1347387)
Summary of the method: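 Membrane damage in HepG2 monolayers was estimated from released LDH, measured with CytoTox-ONE (ex 560/em 590 nm), after 5 hr treatment across 0.59 nM - 46 uM final.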

[19] = qHTS for inhibitors of Wild type Zika virus screened against the NCATS CANVASS Library (AID 1347396);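 note: ATP luminescence of surviving cells so rescue from viral cell killing; series mostly up to about 46 µM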
Summary of the method: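 Using ATP-based luminescence (CellTiter Glo), this screen scores rescue of Vero 766 cells from wild-type Zika killing at 72 h post-infection. Compounds are tested in a concentration series.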

[20] = Viability qHTS for inhibitors of the SERCaMP assay screened against the NCATS CANVASS Library (AID 1347400); note: nearly all actives have a fitted effect of over 70% in size; note: potency is the fitted concentration of half-maximal effect
Summary of the method: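 Measures loss of viability in SERCaMP reporter SH-SY5Y cells treated for 48 h with compounds; luminescent ATP detection by CellTiter-Glo.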

Measured: Potency

CC1C(=O)C23CCC1C[C@@]21O[C@H]2C(C)(C)C=CC(=O)[C@@]23COC1=O (stereo not given in full)
inactive: all assays above

C/C(=C\[C@H](C)C(=O)CCCC1CC(=O)NC(=O)C1)[C@@H]1OC(=O)/C=C/CC/C=C/C[C@@H](O)[C@@H]1C
active: [1] 2.11 µM | [2] 1.49 µM | [9] 14.8 µM | [11] 2.64 µM | [12] 3.71 µM | [20] 5.38 µM
not listed: [3] | [16]
inactive: all other assays above

C[C@@H]1C(=O)[C@]23CC[C@H]1C[C@]21O[C@H]2C(C)(C)C=CC(=O)[C@@]23COC1=O
not listed: [13]
inactive: all other assays above

CNc1ccc(Cl)cc1C(=O)OC[C@]1(C)[C@H]2CC[C@]3(C)[C@@H](C[C@@H](OC)[C@H](C)[C@H]3C3=C(O)C(=O)OC3O)[C@]2(C)CC[C@H]1O (stereo not given in full)
active: [14] 13.3 µM
inactive: all other assays above

CCC1=C2CCCN3C(=O)O[C@H]([C@H]1OC(C)=O)[C@H]23
inactive: all assays above

CC(C)(Br)[C@@H](Cl)C[C@H](Br)[C@](C)(Cl)/C=C/Br
active: [1] 23.6 µM | [2] 26.6 µM | [3] 18.8 µM
not listed: [20]
inactive: all other assays above

COC1C(O)C(OC(N)=O)C(Oc2ccc3c(O)c(NC(=O)c4ccc(O)c(CC=C(C)C)c4)c(=O)oc3c2C)OC1(C)C (stereo not given)
not listed: [15]
inactive: all other assays above

CCCCCC[C@H](CCCCC[C@@H](O)C(N)=O)OC(=O)[C@@H]1CC=CN1C(=O)c1ccccc1O
inactive: all assays above

Oc1ccc(C2c3c(O)cc(O)cc3[C@@H]3C(c4ccc(O)cc4)c4c(O)cc(O)cc4[C@H]23)cc1 (stereo not given in full)
inactive: all assays above

CN1C(=O)C2C(N=CN2C)N(C)C1=O (stereo not given)
not listed: [3]
inactive: all other assays above

C=C1C(=O)O[C@H]2[C@H]1CC/C(CO)=C\CC[C@@]1(C)O[C@@H]21
active: [1] 18.8 µM | [2] 16.8 µM | [3] 18.8 µM | [7] 23.5 µM | [11] 18.7 µM | [12] 20.9 µM | [16] 21.7 µM | [20] 34 µM
not listed: [4] | [9] | [10] | [18]
inactive: all other assays above

CC(=O)O[C@H]1CC[C@@]2(C)C(CC[C@]3(C)C2CC=C2C4CC(C)(C)CC[C@]4(C)CC[C@]23C)C1(C)C (stereo not given in full)
inactive: all assays above
